SMARCA2 act: SMARCA2 (BRM) function activators, primary screen, cell-based, luminescence, high throughput; activation, % at 9.1 µM; 370,000 compounds, 1% hits; AID 652017, 2013; MG213 cells, MMTV-luciferase reporter, dexamethasone, overnight; in the data active means activation above about 7.8%;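 further: 0% = vehicle wells and 100% = reference activator wells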
hgDAF12 agonist: H. glycines DAF-12 receptor agonists, primary screen, cell-based, luminescence, HEK293, GAL4 fusion, UAS-luciferase. Nuclear hormone receptor DAF-12 (Heterodera glycines), GAL4 fusion. HEK293 GAL4-hgDAF12 UAS-luciferase reporter, agonist luminescence; normalized to butyrate control. activation, % at 6.8 µM. 370,000 compounds, 1.8% hits. AID 687014, 2013;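 active means activation above a cutoff set at the mean of all screened compounds plus 3 SD, cut at about 10% in these data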;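 further: 0% = DMSO wells and 100% = sodium butyrate wells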
DAX1 inh-1: DAX1 (NR0B1) inhibitors on StAR promoter, primary screen, cell-based, luminescence, SF-1 (NR5A1), full-length DAX-1 | HEK293T StAR-luciferase reporter, SF-1/DAX-1 repression relief | inhibition, % at 6.8 µM | 370,000 compounds, 1.1% hits | AID 652010, 2013;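 active means inhibition above the mean over all tested compounds plus 3 SD, cut at about 3.6% in these data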;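 further: 0% = DAX-1 cells with DMSO and 100% = cells lacking DAX-1 with DMSO; higher inhibition means more luminescence from relief of DAX-1 repression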
ssDAF12 agonist: S. stercoralis DAF-12 nuclear receptor activators, primary screen, cell-based, luminescence, HEK293, GRIP1 co-expression, lit1-tk-luc; Nuclear hormone receptor DAF-12 (Strongyloides stercoralis); HEK293 ssDAF-12/GRIP1 lit1-tk-luc reporter; % of 3 µM dafachronic acid response; activation, % at 6.8 µM; 370,000 compounds, 1% hits; AID 652126, 2013;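 active means activation above the mean over all tested compounds plus 3 SD, cut at about 0.9% in these data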;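 further: 0% = DMSO-only wells and 100% = 3 µM delta7-dafachronic acid wells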
DAX1 inh-2: DAX1 (NR0B1) inhibitors, primary screen, cell-based, HEK293, Gal4-DAX1, luciferase luminescence; 340,000 compounds, 0.99% hits; inhibition, % at 6.75 µM; Nuclear receptor subfamily 0 group B member 1 (Homo sapiens), P51843; AID 504766, 2011; HEK293 Gal4-DAX1 luciferase reporter;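 active means inhibition above the mean over all tested compounds plus 3 SD, cut at about 4.2% in these data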;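 further: 0% = DAX1-transfected cells with DMSO and 100% = empty-vector control cells with DMSO; inhibition shows as a rise in luminescence from relieved DAX1 repression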
Target sequence (P51843 207-470 limits assumed): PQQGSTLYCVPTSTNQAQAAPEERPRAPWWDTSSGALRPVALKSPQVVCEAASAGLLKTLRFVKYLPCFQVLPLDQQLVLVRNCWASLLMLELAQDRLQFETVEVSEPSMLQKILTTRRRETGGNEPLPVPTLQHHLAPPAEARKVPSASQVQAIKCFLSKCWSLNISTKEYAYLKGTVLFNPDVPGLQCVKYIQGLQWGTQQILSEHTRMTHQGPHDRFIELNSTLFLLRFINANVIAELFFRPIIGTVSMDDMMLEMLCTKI
hcDAF-12 act: H. contortus DAF-12 nuclear receptor activators, primary screen, cell-based, luminescence, HEK293, lit1-tk-luc reporter. AID 652067, 2013. HEK293 hcDAF-12 lit1-tk-luc reporter; 0% DMSO, 100% Δ7-dafachronic acid. 370,000 compounds, 1.4% hits. activation, % at 6.8 µM;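 active means activation above the mean of all tested compounds plus 3 SD, cut at about 5.5% in these data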;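 further: 100% = response to 3 µM Δ7-dafachronic acid high control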
* marks the source's active call; other numbers are inactive results; nt = no result shown. Sampled rows, rich in hits. Any-hit rate of the full collection: about 4.8%.

SMILES | SMARCA2 act | hgDAF12 agonist | DAX1 inh-1 | ssDAF12 agonist | DAX1 inh-2 | hcDAF-12 act
O=c1oc(CCO)cc2ccccc12 | -1 | 0 | 0 | -1 | -1 | 1
OCC(O)CNC(=S)NC1CCCCC1 (centres undefined) | -2 | 0 | 0 | -1 | 4.9* | -1
O=C(NCc1cccnc1)c1ccc2sc([C@@H]3O[C@H](CO)[C@H](O)[C@H](O)[C@H]3O)nc2c1 | 1 | 0 | 1 | 0.9* | nt | 1
CCOC(=O)C1=CC[C@H]2c3c(c4ccccc4n3C)C(=O)C1N2C | 1 | -1 | 0 | -1 | 5.1* | 1
Cc1cccc(NC(=O)C(C)SCc2nc3sc4c(c3c(=O)[nH]2)CCCC4)n1 (centres undefined) | 0 | 2 | -2 | 1.3* | -1 | 2
Cc1ccc(-c2cc(C(F)F)n3ncc(C(=O)N4CCCCC4c4cccnc4)c3n2)cc1 (centres undefined) | -5 | -1 | 0 | 1 | 4.5* | 5.7*
S=C(Nc1ccccc1)N1CCc2ccccc21 | -3 | -1 | 0 | 0 | 2 | 0
Cc1ccc(N2C(=O)c3ccccc3C2Nc2ccccc2F)nc1 (centres undefined) | 1 | 13* | 0 | -1 | 0 | -1
COc1ccc(C(CNC(=O)c2cccc(S(=O)(=O)Nc3ccc(F)cc3)c2)N2CCCC2)cc1 (centres undefined) | -2 | -2 | 3.6* | 0 | -1 | -2
Cc1cc(C(=O)CN2CCCCC2)c(C)n1-c1ccc(F)cc1 | 5 | 5 | 1 | -1 | 2 | 1
NC1=NC(c2ccc(Br)cc2)n2c(nc3ccccc32)N1 (centres undefined) | -1 | 0 | -1 | -1 | 2 | 2
S=c1[nH]nc(-c2ccc3ccccc3n2)n1-c1ccccc1Cl | 0 | -1 | 0 | 0 | -1 | 1
CC(=O)Nc1ccc(-c2csc(-c3cccnc3)n2)cc1 | 0 | 11* | 1 | 1 | 2 | 3
O=C(NCc1cccc(Cl)c1)C1CCC(=O)N(CCCN2CCOCC2)C1 (centres undefined) | -2 | 4 | 0 | -1 | 1 | 0
C=CCOC(=O)C(=O)/C=C/c1c(C)n(C)n(-c2ccccc2)c1=O | 0 | -1 | 1 | -1 | 0 | 1
CCOc1ccc(/C=N/NC(=O)C2CC2)cc1OC | 2 | -2 | 1 | -1 | 0 | -1
COc1ccc(/C=C/C(=O)NC(=S)Nc2cc([N+](=O)[O-])ccc2O)cc1OC | -2 | 4 | 2 | -2 | 0 | -2
CCCCn1c(N)c(N(CC)C(=O)C(c2ccccc2)c2ccccc2)c(=O)[nH]c1=O | -4 | -4 | 1 | -1 | 4.9* | 1
COc1cc(-c2nnc3sc(C4CCCCC4)nn23)cc(OC)c1OC | nt | nt | nt | nt | -2 | nt
CCOC(=O)C1CCCN(C(=O)c2cc3ccccc3oc2=O)C1 (centres undefined) | 0 | 0 | 0 | -1 | 0 | -1
Cc1cccc(NC(=O)c2cnc3sccn3c2=O)c1C | 6 | 12* | 3.9* | 0 | nt | 2
C=CCc1c(C)[nH]c(=S)c(C#N)c1C | 2 | 1 | 1 | -1 | 0 | -2
C=CCn1c(C)cc(C(=O)COc2nncc3ccccc23)c1C | -2 | 13* | 2 | 0 | 1 | 1
COc1ccc(CNC(=O)Cc2ccc(NC(=O)C3=C(C)OCCS3)cc2)cc1 | 4 | 11* | -2 | 0 | 0 | 2
Cc1ccc(OCc2nc(-c3ccccc3)no2)cc1 | 4 | 9 | 1 | 0 | 4.8* | 2
SMILES | SMARCA2 act | hgDAF12 agonist | DAX1 inh-1 | ssDAF12 agonist | DAX1 inh-2 | hcDAF-12 act
CCO[C@H]1OC(C(=O)NCc2ccccc2)=C[C@@H](c2ccc(C(F)(F)F)cc2)[C@@H]1CCCO | 0 | -1 | -1 | -1 | 0 | -2
Cc1ccccc1NS(=O)(=O)c1ccc(OCC(=O)NCc2cccnc2)cc1 | 0 | -4 | 0 | -1 | 0 | -1
C=CCN1C=C2C(=O)C(C)(OC(=O)C3CCCC3)C(=O)C=C2C=C1c1ccsc1 (centres undefined) | 0 | 6 | 1 | 1.4* | 1 | 4
Fc1cccc(CSc2nc3ccncc3[nH]2)c1 | 2 | 4 | 4.4* | -1 | 1 | 2
CCc1ccc(N2CC(C(=O)NCc3ccco3)CC2=O)cc1 (centres undefined) | -2 | 0 | 0 | -1 | 0 | 0
CS(=O)(=O)NNC(=O)c1csc(Cc2c(Cl)sc3ccc(Cl)cc23)n1 | -5 | 1 | 0 | -1 | 4.6* | -1
O=C(N/N=C/c1cnc(N2CCCCC2)s1)c1ccc(Cl)cc1 | -3 | 6 | 0 | -2 | 0 | 0
CN(Cc1nc2ccccc2c(=O)[nH]1)C(=O)c1cccc(S(=O)(=O)N2CCCC2)c1 | -1 | 2 | 3.7* | -1 | 1 | -1
O=C(CC(=O)Nc1ccccc1)Nc1ccccc1 | 4 | 1 | 0 | 0 | 4.3* | -1
COC(=O)c1sccc1NC(=O)c1cc(-c2ccc(C)cc2)nc2ccccc12 | 2 | 0 | 1 | 1.1* | 0 | 0
CCOC(=O)CNc1c(-c2ccc(Cl)cc2)nc2cnccn12 | 0 | 2 | 1 | -1 | 0 | -1
N#Cc1c(N)nc2c(c1-c1ccncc1)CCCC2 | -1 | -1 | 0 | -2 | -1 | -2
COC(=O)C1=C(C)Nc2ccc(C)cc2S1 | 0 | 5 | 1 | 0 | 4.2* | 2
Cc1onc(-c2c(Cl)cccc2Cl)c1NC(=O)NN(C)C | -5 | 3 | 0 | -1 | 3 | 0
O=C(NCc1ccncc1)C(=O)NCC(c1ccccc1)c1ccccc1 | -1 | -1 | -1 | -1 | nt | -2
CCc1sc(C(=O)Nc2ncccc2C)cc1C | -2 | 1 | 1 | 0 | 0 | 1
Cc1scc(C(=O)N/N=C/c2ccc(OC(C)C)cc2)c1C | 1 | 5 | 0 | 0 | 2 | 1
CC(NC(=O)Nc1ccc(Cl)cc1)C(c1cccs1)N1CCOCC1 (centres undefined) | -1 | -1 | -1 | 1.5* | 0 | -1

Screens from PubChem BioAssay.
